Test [1] has as its target T1, Aspartate--tRNA(Asp/Asn) ligase (Mycobacterium tuberculosis (strain ATCC 25618 / H37Rv)) (UniProt P9WFW3). Also: in the data most compounds retested in dose-response had high values.
T1 sequence (whole entry): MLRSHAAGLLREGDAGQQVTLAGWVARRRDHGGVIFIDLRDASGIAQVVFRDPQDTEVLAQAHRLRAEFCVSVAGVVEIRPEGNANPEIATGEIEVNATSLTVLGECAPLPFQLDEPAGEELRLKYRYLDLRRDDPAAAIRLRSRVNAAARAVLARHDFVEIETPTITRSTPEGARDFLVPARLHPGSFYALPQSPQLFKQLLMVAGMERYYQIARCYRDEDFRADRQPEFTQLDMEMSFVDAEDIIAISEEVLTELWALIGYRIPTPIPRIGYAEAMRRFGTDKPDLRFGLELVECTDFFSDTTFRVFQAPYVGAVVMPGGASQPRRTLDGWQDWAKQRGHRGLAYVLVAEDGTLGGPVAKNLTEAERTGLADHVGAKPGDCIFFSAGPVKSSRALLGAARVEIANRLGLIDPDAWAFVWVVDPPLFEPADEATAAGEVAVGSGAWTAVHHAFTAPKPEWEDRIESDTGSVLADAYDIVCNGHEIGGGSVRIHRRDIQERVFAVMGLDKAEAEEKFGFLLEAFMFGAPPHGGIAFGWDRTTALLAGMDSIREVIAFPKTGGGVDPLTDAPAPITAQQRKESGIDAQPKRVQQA
Description: Assay for Asp RNA synthetase-1 from Mycobacterium tuberculosis. The format is functional. Set-up: scale not given: direction of the effect not stated beside the values. As to conditions: 30 µM.

Test [2] addresses Shiga toxin 2 (Escherichia coli O157:H7) (UniProt P09385+P09386). Briefly: E. coli 0.157:H7 Shiga Toxin SOP - stx2 screening assay. The format is functional. Set-up: scale not given: direction of the effect not stated beside the values. As to conditions: 30 µM.

Regarding `CCC(=O)Nc1nnc(CCCOc2ccccc2)s1`, the Percent Effect in test [1] is -2.47%; in test [2], -12%.
In the same order, the values of `Cc1nc(CC(=O)N2CCCCC2c2ccn3ccnc3n2)cs1` (configuration not stated) are -0.0744% and 4.13%.
In the same order, the values of `CC(C)c1nn(CC(=O)N2CCCCC2)c(=O)c2c1cnn2C(C)(C)C` are -5.41% and 2.7%.
In the same order, the values of `CC(C)c1n[nH]c(C2CN(C(=O)CCCn3cccn3)CCO2)n1` (configuration not stated) are -2.62% and -10.6%.
With `c1cnc(N2CCC3(CC2)CN(CC2CC2)c2ccccc23)nc1`, the figures for the Percent Effect in test [1] and in test [2] were 3.62% and -25%, respectively.
In the same order, the values of `CN(C)c1cc(CNC(=O)Nc2ccc(F)cc2)ccn1` are 3.3% and -156%.
In the case of `Clc1ccc2oc(C3CCN(Cc4cccnc4)CC3)nc2c1`, the Percent Effect in test [1] was 1.26%; in test [2], -46.7%.
In the same order, the values of `CCn1nnc2c1C(COC)CN(C(=O)COc1ccccc1)C2` (configuration not stated) are -1.42% and -31.2%.
Consider `CNc1cc(C)nc(C2CN(Cc3cc[nH]n3)CCO2)c1` (configuration not stated), for which the Percent Effect in test [1] is -0.432%; in test [2], 13.3%.
In the same order, the values of `COCCN1C[C@@H]2CN(Cc3ccsc3)CCC[C@]2(C(=O)O)C1` are 2.26% and -14.2%.
In the same order, the values of `CC(C(=O)NCCCn1ccnc1)n1cc(Br)cn1` (configuration not stated) are 3.33% and -54.3%.
Consider `CCCN1C(=O)CC(N2CCN(c3ccc(F)cc3)CC2)C1=O` (configuration not stated), for which the Percent Effect in test [1] is 5.99%; in test [2], -15.7%.
Turning to `CCOC(=O)[C@]12CCCN(Cc3nccs3)C[C@H]1CN(CCN(C)C)C2`, the Percent Effect is 6.19% in test [1] and -7.56% in test [2].
In the same order, the values of `Cc1nc(C)n(CC2CCCN(CCCOc3ccccc3)C2)n1` (configuration not stated) are 0.568% and 8.48%.
In the same order, the values of `CCN(Cc1ccc2c(c1)OCO2)C(=O)c1ccc(C)[nH]c1=O` are 0.522% and -16%.
For `CCc1ncncc1C(=O)NCCN1CCC(C)CC1`, the Percent Effect in test [1] was -3.79%; in test [2] it was 5.13%.
In the same order, the values of `Cc1nc(C)n(CC2CCCN2Cc2nc3ccccc3n2C)n1` (configuration not stated) are -7.69% and 5.05%.
In the same order, the values of `CCc1ncnc2c1CCN(Cc1ccc(OC)cc1)CC2` are -0.259% and -28%.
In the same order, the values of `Cc1cc(CN(C)C(=O)c2ccc(F)cc2Br)no1` are 0.189% and -57%.
Turning to `CCCC(C)(C)NC(=O)c1ccc(CC2CC(=O)NC2=O)cc1` (configuration not stated), the Percent Effect in test [1] is -0.604%; in test [2], -9.64%.
In the same order, the values of `O=C(NCCOc1ccc(F)c(F)c1)NCc1ccncc1` are -0.948% and -4.38%.
In the same order, the values of `Cn1ccnc1CN1CCC2(CC(=O)N(c3cccc(F)c3)C2)C1` (configuration not stated) are 6.19% and -33.1%.
Take `O=C(NC1CC1)[C@H]1C[C@H]2OCC[C@H]2N(CC2CCOCC2)C1`: the results for the Percent Effect in test [1] and in test [2] were 4.28% and -17.4%, respectively.
In the same order, the values of `Cc1ncccc1O[C@H]1CCN(C(=O)Cc2cccs2)CC[C@@H]1O` are -2.28% and -7.15%.
In the same order, the values of `Cc1nc(C)n(CC2CCCCN2CCS(C)(=O)=O)n1` (configuration not stated) are -3.09% and -15.8%.
In the same order, the values of `CC(=O)N1CCN(Cc2csc(-c3cnn(C)c3)n2)CC1` are -1.03% and -1.47%.
`CC(=O)N1CC(=O)N(c2cnn(C)c2)CC12CCN(CC1CC1)C2` (configuration not stated): the Percent Effect was 4.21% in test [1] and -23.2% in test [2].
In the same order, the values of `O=C1CCSCC(C(=O)N2CCOCC2)N1` (configuration not stated) are 1.64% and 3.97%.
In the same order, the values of `CCn1ccnc1CN1CCN(CCC(=O)NC(C)(C)C)CC1C` (configuration not stated) are -4.35% and 15.4%.
In the same order, the values of `CC(C)n1c(=O)nc2n1C(=O)N(c1ccc(F)cc1)C2` are 2.49% and 2.99%.
Take `COCC(C)N(C)C(=O)c1nc(S(C)(=O)=O)n2ccccc12` (configuration not stated): the values for the Percent Effect in test [1] and in test [2] were -0.433% and -13.2%, respectively.
In the same order, the values of `Cc1cc(C)n(C2CCCN(C(=O)C3=NN(C)C(=O)CC3)C2)n1` (configuration not stated) are 0.706% and 17.2%.
In the same order, the values of `Cn1c(Cn2cccn2)nnc1C1CCCN(c2ccncc2F)C1` (configuration not stated) are -0.254% and -2.56%.
For the compound `CC(=O)N1CCC(C(=O)c2cc(C)cnc2N)CC1`, the figures for the Percent Effect in test [1] and in test [2] were 0.75% and -6.78%, respectively.
Turning to `CSCC[C@H](NC(=O)Cn1ccc2c(Cl)cccc21)C(=O)O`, the Percent Effect in test [1] is -3.22%; in test [2], -22%.
In the same order, the values of `O=C(c1ccsc1)N1CCc2c(COCc3ccncc3)cncc2C1` are -1.03% and -68.5%.
In the same order, the values of `CC(=O)N1CCCC(c2ccc(Nc3nc(C)cc(C)n3)cn2)C1` (configuration not stated) are -1.31% and 3.11%.
For the compound `CCC1CCCN(C(=O)Cc2csc(-c3ncccn3)n2)C1` (configuration not stated), the results for the Percent Effect in test [1] and in test [2] were 0.456% and -14.8%, respectively.
In the same order, the values of `Cc1nc(CN2CCCN(CC(=O)Nc3cccnc3)CC2)no1` are 1.58% and 16.4%.
In the same order, the values of `COc1ccc(-c2nnc(SCC(=O)NCC(C)C)[nH]2)c(OC)c1` are 6.14% and 6.1%.
On to `COCCCNC(=O)CN(C)C(=O)c1cc(C)ccc1O`, for which the Percent Effect in test [1] was found to be 0.583%; in test [2] it was 14.3%.
On to `OC[C@H]1CC[C@]2(CC1)CN(Cc1ccccn1)Cc1ccccc1O2`, for which the Percent Effect in test [1] came to 0.104%; in test [2] it was 2.28%.
In the same order, the values of `CN(Cc1nccn1CC(F)(F)F)C(=O)c1ccc(F)c(F)c1` are 2.69% and 0.723%.
In the same order, the values of `Cc1noc(CN2CCC(c3ccnn3CCO)CC2)n1` are -2.2% and 4.21%.
In the same order, the values of `CN1CCN(C2CCN(CC(=O)NCC(F)(F)F)CC2)C1=O` are -5.68% and -21%.
For `COc1ccc(CNC(=O)NC(C)Cn2cccn2)cc1O` (configuration not stated), the Percent Effect is -1.61% in test [1] and 17.6% in test [2].
`CCCNC(=O)COc1ccc(C)cn1`: the Percent Effect was -4.7% in test [1] and -36.7% in test [2].
Turning to `CC(C)c1noc(CCC(=O)NCC2CCOC2)n1` (configuration not stated), the values for the Percent Effect in test [1] and in test [2] were -0.573% and -7.84%, respectively.
In the same order, the values of `COC(=O)c1cccc(OCCn2nc(-c3cccs3)oc2=O)c1` are 3.9% and 25%.
In the same order, the values of `Cc1cc(CNc2cc(Cl)ccc2OCCS(C)(=O)=O)no1` are -2.26% and -0.408%.
In the same order, the values of `O=C(NCCc1ccccc1)C1CCCN(c2ccc3nncn3n2)C1` (configuration not stated) are -2.08% and -7.24%.

The record behind these values is ChEMBL document CHEMBL3988442, “University of Dundee, Small-Polar-MMV Screening Library” (2021).
